Entries with a potency or affinity are not part of this list. Active and inactive are the calls of the source.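 Rule for the calls: active = every repeat run showing a signal drop whose fitted half-maximal concentration is at most twice the top tested concentration; inconclusive = repeat runs disagree, or flat partial drop, or poor fit; inactive = the rest.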
Assay: HEK293T cytotoxicity, dose response, cytotoxicity control for miR-122 modulator project, cell-based, activator set, cherry-pick (AID 720690)
Settings: HEK293T viability, CellTiter-Glo luminescence, 48 h; series mostly up to 26 µM

Structure (SMILES) | outcome
CCNC(=O)C[C@@H]1CC[C@@H]2[C@@H](COc3ccc(NC(=O)c4ccccc4)cc3C(=O)N2C)O1 | inactive
CN1C(=O)c2cc(NC(=O)c3cccs3)ccc2OC[C@H]2O[C@@H](CC(=O)N3CCCCC3)CC[C@H]21 | inactive
N#Cc1c(N)nc2c(c1-c1cccs1)CCCC2 | inactive

Reference: PubChem BioAssay AID720690 (Broad Institute, 2013)
